Consider 7 molecules from PubChem BioAssay (NCATS).

The target of test [1] is Glucocorticoid receptor (Homo sapiens) (UniProt P04150). As to the kind of experiment: qHTS assay for small molecule agonists of glucocorticoid receptor signaling (AID 588532; active = well fitted curve in the direction sought with a large enough effect in the signal ratio, with a control signal flat; the % refers to the signal ratio;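 also: 100% = dexamethasone at 0.1 µM and 0% = DMSO only wells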). As to conditions: HeLa MMTV-bla, beta-lactamase ratio, agonist, 18 h; stronger effect = higher value; percent of dexamethasone control, DMSO zero. A digest of the protocol:
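Stimulation of a glucocorticoid response element-driven beta-lactamase gene was measured in HeLa cells. Responses were scaled between DMSO basal and 0.1 uM dexamethasone, then fitted for half-maximal stimulation.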
For orientation: qHTS replaces the single test concentration by a dilution series.

Test [2] is described as follows: qHTS assay for small molecule antagonists of peroxisome proliferator-activated receptor delta signaling (AID 588535; active = well fitted inhibition curve with a large enough effect in the signal ratio, with a control signal flat, not every such curve was filed as active; the % refers to the signal ratio;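 as to max response: cells co-treated with a PPAR-delta agonist as stimulator during compound exposure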). As to conditions: HEK293T PPARd-UAS-bla, beta-lactamase FRET ratio, 18 h; 460 nm channel. A digest of the protocol: (§1)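 GeneBLAzer PPAR-delta-UAS-bla HEK293T cells in medium with 2% charcoal/dextran FBS were preincubated 5 hrs at 37 C, then given compounds, incubated 18 hrs at 37 C, and read by CCF4 beta-lactamase fluorescence; IC50 from Hill fits.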

In test [3] the target is Peroxisome proliferator-activated receptor delta (Homo sapiens) (UniProt Q03181). The description is as above. As to conditions: HEK293T PPARd-UAS-bla, beta-lactamase FRET ratio, 18 h; series mostly up to 76.7 µM. A digest of the protocol: as §1
Test [4] deals with Retinoic acid receptor RXR-alpha (Homo sapiens) (UniProt P19793). The test can be described thus: qHTS assay for small molecule agonists of retinoid X receptor alpha signaling (AID 588544; calls by dose curve;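 also: 0% = DMSO basal wells and 100% = reference agonist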). As to conditions: HEK293T RXRa-UAS-bla, beta-lactamase reporter, 18 h; series mostly up to 76.7 µM.
The target of test [5] is Thyroid hormone receptor beta (Homo sapiens) (UniProt P10828). The test can be described thus: qHTS assay for small molecule agonists of thyroid hormone receptor beta signaling (AID 588545; calls by dose curve). As to conditions: TR-UAS-bla GripTite HEK 293, beta-lactamase ratio, agonist mode, 18 h; series mostly up to 76.7 µM. The essentials: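 Cells (2500/well) were seeded, incubated 4 hrs at 37 C, dosed with a compound series, incubated 18 hrs, loaded with CCF4 dye for 2 hrs at RT, then read for fluorescence. Data were scaled between DMSO (0%) and 10 nM T3 (100%).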

Test [6] is described as follows: qHTS assay for small molecule antagonists of retinoid X receptor alpha signaling (AID 588546; active = well fitted inhibition curve with a large enough effect in the signal ratio, with a control signal flat, not every such curve was filed as active; the % refers to the signal ratio;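 also: cells stimulated with 9-cis-retinoic acid as agonist; % is scaled to controls: 0 for no effect and ±100 for the full control effect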). As to conditions: HEK293T RXRa-UAS-bla, beta-lactamase ratio, antagonist mode; measured here: W530 green channel, cytotoxicity proxy. A digest of the protocol: (§2)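 Beta-lactamase reporter inhibition, read as CCF4 fluorescence ratio (ex 405, em 460/530 nm) after 2 h at RT. HEK293T UAS-bla cells, 2500/well, were stimulated with 9-cis-RA at 500 or 100 nM final alongside test compound for 18 h at 37 C.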

Test [7] has as its target Retinoic acid receptor RXR-alpha (Homo sapiens) (UniProt P19793). Described as above. As to conditions: HEK293T RXRa-UAS-bla, beta-lactamase ratio, antagonist mode. The essentials: as §2
A short description of test [8]: qHTS assay for small molecule activators of the p53 signaling pathway (AID 651743; active = well fitted activation curve with a large enough effect in the signal ratio, not every such curve was filed as active; the % refers to the signal ratio; also: % of control where 0% means no effect). As to conditions: HCT-116 p53RE-bla, beta-lactamase FRET ratio, 16 h; activation: stronger effect = higher value. The essentials: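 p53RE-bla HCT-116 cells with a stably integrated beta-lactamase reporter under p53 response elements were plated, rested 5 hours at 37 C/5% CO2, then exposed to compounds in DMSO for 16 hours at 37 C. LiveBLAzer B/G FRET substrate was read after 2 hours at room temperature.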

Test [9] can be described thus: qHTS assay for small molecule activators of the nuclear factor-kappa B (NF-kB) signaling pathway (AID 651749; active = well fitted activation curve with a large enough effect in the signal ratio; the % refers to the signal ratio; also: % of control where 0% means no effect). As to conditions: NF-kB-bla ME-180 cells, beta-lactamase FRET ratio, 16 h; activation: stronger effect = higher value. A digest of the protocol:
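ME-180 cells stably carrying a beta-lactamase reporter under an NF-kB response element were exposed to compound or DMSO vehicle for 16 hr at 37C, 5% CO2. Pathway activation was read by FRET, since reporter expression disrupts FRET.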

Test [10] can be described thus: qHTS assay for small molecule agonists of the antioxidant response element (ARE) signaling pathway measured by Nrf2-dependant transcriptional activity (AID 720636; active = well fitted curve in the direction sought with a large enough effect in the repeat runs; an effect the other way counts as inactive or inconclusive;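 also: HepG2 cells with an ARE-driven luciferase reporter; % of control where 0% means no effect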). The following applies: ARE-luc HepG2, Nrf2 luciferase reporter, 16 h; series mostly up to 92.4 µM. The essentials:
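Cells: ARE-luc HepG2 with Nrf2-responsive luciferase. Medium contained 1% dialyzed FBS. Compound exposure lasted 16 hr at 37 C and 5% CO2, followed by ONE-Glo luciferase detection.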

The nature of test [11]: qHTS assay for small molecule agonists of the antioxidant response element (ARE) signaling pathway measured by Nrf2-dependant transcriptional activity - cell viability counter screen (AID 720653; active = well fitted curve in the direction sought with a large enough effect in the repeat runs; an effect the other way counts as inactive or inconclusive; also: potency is read from the fitted curve at half-maximal effect; as to max response: % is scaled to controls: 0 for no effect and ±100 for the full control effect). The following applies: ARE-bla HepG2 viability, CellTiter-Glo ATP luminescence, 16 h; max response: stronger effect = lower value. The essentials: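 ARE-bla HepG2 cells (2,000/well) rested 5 hrs at 37C/5% CO2, then exposed to compounds in DMSO for 16 hrs. Viability was read in the same wells as intracellular ATP by luminescence, 30 min at room temperature after reagent addition.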

The nature of test [12]: qHTS assay for cell viability of HEK293 cells (AID 743288). Also: nearly all actives have a fitted effect of over 50% in size. Also: potency is read from the fitted curve at half-maximal effect. As to conditions: ATP luminescence (CellTiter-Glo), 18 h; max response: stronger effect = lower value. A digest of the protocol: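 Total intracellular ATP, measured with a luciferase-coupled reagent, indicates the number of viable HEK293 cells. Exposure to test chemicals lasts 18 h at 37 C in 1,536-well format at 2,000 cells/well.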

Test [13] is described as follows: qHTS assay for cell viability of the p53RE-bla HCT-116 cell line (AID 743292). Also: nearly all actives have a fitted effect of over 55% in size. Also: potency is read from the fitted curve at half-maximal effect. The following applies: p53RE-bla HCT-116 viability, ATP luminescence, 16 h; series mostly up to 95 µM. A digest of the protocol:
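HCT-116 p53RE-bla cells seeded 4,000/well; 5 h at 37 C; compound (DMSO) added; 16 h at 37 C; CellTiter-Glo added, 30 min RT; luminescence read.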

Test [14] deals with Nuclear receptor subfamily 1 group I member 2 (Rattus norvegicus) (UniProt Q9R1A7). The test can be described thus: qHTS assay for small molecule activators of the rat pregnane X receptor (rPXR) signaling pathway (AID 651751; call rule not given here; also: 0% is about no effect). The following applies: rPXR reporter cells, luciferase (One-Glo), 24 h.
The nature of test [15]: qHTS assay for small molecule activators of the human pregnane X receptor (PXR) signaling pathway (AID 720659; call rule not given here; also: 0% is about no effect). As to conditions: DPX-2 HepG2 CYP3A4-luciferase, 24 h; series mostly up to 92.3 µM.
Test [16] concerns the target Glucocorticoid receptor (Homo sapiens) (UniProt P04150). The test can be described thus: qHTS assay for small molecule antagonists of glucocorticoid receptor signaling (AID 588533; active = well fitted inhibition curve with a large enough effect in the signal ratio, with a control signal flat, not every such curve was filed as active; the % refers to the signal ratio;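 also: cells stimulated with 2 nM dexamethasone as agonist; % is scaled to controls: 0 for no effect and ±100 for the full control effect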). As to conditions: HeLa MMTV-bla, GRE beta-lactamase ratio, antagonist mode, 18 h; series mostly up to 76.8 µM. A digest of the protocol: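 Antagonist-mode qHTS: compound titrations added to GRE-bla HeLa cells, then dexamethasone 2 nM final; 18 h, 37 C. CCF4 FRET fluorescence normalized to dexamethasone and DMSO; IC50 from Hill fit.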

The target of test [17] is Vitamin D3 receptor (Homo sapiens) (UniProt P11473). As to the kind of experiment: qHTS assay for small molecule antagonists of vitamin D receptor signaling (AID 588541; calls by dose curve;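 also: receptor activated by calcitriol during compound treatment; % is scaled to controls: 0 for no effect and ±100 for the full control effect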). The following applies: HEK293T VDR-UAS-bla, beta-lactamase ratio, antagonist mode; series mostly up to 76.7 µM. The essentials:
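VDR-UAS-bla HEK293T cells (2000/well, 2% charcoal-stripped FBS) were treated with titrated compounds plus 1-alpha,25-dihydroxyvitamin D3 (50 nM or 3 nM final) for 16 h at 37 C. CCF4 beta-lactamase fluorescence was read; Hill fits gave IC50.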

The target is the same in test [18]. As to the kind of experiment: qHTS assay for small molecule agonists of vitamin D receptor signaling (AID 588543; calls by dose curve;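 also: 0% = DMSO basal and 100% = reference agonist control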). As to conditions: HEK293T VDR-UAS-bla, beta-lactamase ratio, 16 h; series mostly up to 76.8 µM. The essentials:
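Agonist-mode beta-lactamase reporter: HEK293T VDR-UAS-bla cells in charcoal-stripped 2% FBS, compound series 16 h 37 C, CCF4 2 h RT. EC50 from Hill fit, scaled against DMSO and 50 nM calcitriol control.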

The nature of test [19]: qHTS assay for environmental chemicals that activate the Aryl hydrocarbon Receptor (AhR) signaling pathway (AID 651777). Also: % of control where 0% means no effect; nearly all actives have a fitted effect of over 15% in size. The following applies: 1A2-DRE human hepatoma cells, luciferase, 24 h; activation: stronger effect = higher value. A digest of the protocol:
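1A2-DRE human hepatoma reporter line; 1,200 cells/well; cmpd or DMSO 24 h, 37 C/5% CO2; One-Glo 30 min RT; luciferase lum.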

Test [20] concerns the target Peroxisome proliferator-activated receptor alpha (Homo sapiens) (UniProt Q07869). The test can be described thus: qHTS assay for small molecule agonists of the peroxisome proliferator-activated receptor alpha (PPARalpha) signaling pathway (AID 651778). Also: % of control where 0% means no effect. The following applies: PathHunter PPARalpha complementation, chemiluminescence, 6 h; max response: stronger effect = higher value. The essentials:
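Cells plated at 2,000/well and held overnight at 37 C, 5% CO2, then compound added by pin tool for 6 hr; after PathHunter detection reagent and 60 min at room temperature, chemiluminescence from enzyme complementation was read.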

SMILES strings stand for the structures. Inconclusive results are not listed. Active and inactive are the calls of the source. Unless noted, calls follow the shape of the dose curve; as a rule, active = well fitted curve in the direction sought with a large enough effect; inconclusive = small, poorly fitted or top-dose-only effect, or another doubt; inactive = no such curve, though single readings can be large; an effect the other way counts as inactive or inconclusive.

Chain of Nuclear receptor subfamily 1 group I member 2 (Rattus norvegicus) (Q9R1A7 whole entry, looked up): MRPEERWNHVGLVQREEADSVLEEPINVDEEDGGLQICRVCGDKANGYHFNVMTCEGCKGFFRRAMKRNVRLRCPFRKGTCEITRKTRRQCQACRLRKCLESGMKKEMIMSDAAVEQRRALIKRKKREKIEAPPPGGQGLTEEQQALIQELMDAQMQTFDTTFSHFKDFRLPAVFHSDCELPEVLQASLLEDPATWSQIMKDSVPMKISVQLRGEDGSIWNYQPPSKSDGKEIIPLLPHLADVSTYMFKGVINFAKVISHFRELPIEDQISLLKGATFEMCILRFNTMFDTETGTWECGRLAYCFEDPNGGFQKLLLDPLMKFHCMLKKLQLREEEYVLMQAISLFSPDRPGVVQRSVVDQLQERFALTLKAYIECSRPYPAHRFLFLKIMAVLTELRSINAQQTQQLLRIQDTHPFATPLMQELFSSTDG
Chain of Glucocorticoid receptor (Homo sapiens) (P04150 whole entry, looked up): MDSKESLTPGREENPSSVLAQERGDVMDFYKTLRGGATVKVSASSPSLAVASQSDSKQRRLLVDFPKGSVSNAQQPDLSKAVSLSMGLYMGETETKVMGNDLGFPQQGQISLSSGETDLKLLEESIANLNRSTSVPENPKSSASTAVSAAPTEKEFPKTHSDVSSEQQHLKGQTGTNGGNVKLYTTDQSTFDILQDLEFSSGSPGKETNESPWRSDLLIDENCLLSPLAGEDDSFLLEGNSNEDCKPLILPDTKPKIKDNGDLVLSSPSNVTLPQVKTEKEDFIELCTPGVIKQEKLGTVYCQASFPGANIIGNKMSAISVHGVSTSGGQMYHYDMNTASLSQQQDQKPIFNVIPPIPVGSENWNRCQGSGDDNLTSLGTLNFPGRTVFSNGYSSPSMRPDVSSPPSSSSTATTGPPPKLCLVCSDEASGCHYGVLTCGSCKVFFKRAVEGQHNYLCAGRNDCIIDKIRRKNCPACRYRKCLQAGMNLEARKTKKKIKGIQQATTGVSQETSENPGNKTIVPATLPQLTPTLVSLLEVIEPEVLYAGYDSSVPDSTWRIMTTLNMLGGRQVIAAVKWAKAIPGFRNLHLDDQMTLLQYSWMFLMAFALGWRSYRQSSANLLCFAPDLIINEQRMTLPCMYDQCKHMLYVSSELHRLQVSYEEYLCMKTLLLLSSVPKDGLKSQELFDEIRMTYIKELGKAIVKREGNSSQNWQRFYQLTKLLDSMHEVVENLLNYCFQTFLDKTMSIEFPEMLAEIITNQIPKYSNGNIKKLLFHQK
Chain of Thyroid hormone receptor beta (Homo sapiens) (P10828 whole entry, looked up): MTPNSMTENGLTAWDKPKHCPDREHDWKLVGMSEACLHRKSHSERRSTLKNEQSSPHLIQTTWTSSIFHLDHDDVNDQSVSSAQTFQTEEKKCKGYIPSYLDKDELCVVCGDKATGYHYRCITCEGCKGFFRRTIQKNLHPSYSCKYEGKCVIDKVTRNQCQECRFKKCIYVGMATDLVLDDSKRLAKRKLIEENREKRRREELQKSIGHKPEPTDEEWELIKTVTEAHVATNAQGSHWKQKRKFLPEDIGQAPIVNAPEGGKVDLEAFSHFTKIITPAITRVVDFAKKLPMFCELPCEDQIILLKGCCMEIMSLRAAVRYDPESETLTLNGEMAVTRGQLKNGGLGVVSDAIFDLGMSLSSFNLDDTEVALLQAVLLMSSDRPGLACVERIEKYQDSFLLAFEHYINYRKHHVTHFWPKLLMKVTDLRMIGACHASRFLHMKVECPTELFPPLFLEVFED
Chain of Peroxisome proliferator-activated receptor alpha (Homo sapiens) (Q07869 whole entry, looked up): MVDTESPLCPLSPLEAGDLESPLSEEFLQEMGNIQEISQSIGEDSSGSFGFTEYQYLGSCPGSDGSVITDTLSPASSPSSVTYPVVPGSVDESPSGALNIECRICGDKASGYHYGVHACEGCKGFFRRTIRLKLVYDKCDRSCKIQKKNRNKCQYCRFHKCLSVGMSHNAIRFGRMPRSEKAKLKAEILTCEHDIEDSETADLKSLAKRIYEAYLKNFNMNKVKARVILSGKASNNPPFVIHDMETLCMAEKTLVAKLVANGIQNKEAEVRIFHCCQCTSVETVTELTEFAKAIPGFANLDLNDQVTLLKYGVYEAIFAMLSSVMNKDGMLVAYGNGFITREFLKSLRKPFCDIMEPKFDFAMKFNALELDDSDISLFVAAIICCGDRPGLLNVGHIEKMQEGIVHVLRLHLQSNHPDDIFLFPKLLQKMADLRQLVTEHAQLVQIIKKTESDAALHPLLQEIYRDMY
Chain of Retinoic acid receptor RXR-alpha (Homo sapiens) (P19793 whole entry, looked up): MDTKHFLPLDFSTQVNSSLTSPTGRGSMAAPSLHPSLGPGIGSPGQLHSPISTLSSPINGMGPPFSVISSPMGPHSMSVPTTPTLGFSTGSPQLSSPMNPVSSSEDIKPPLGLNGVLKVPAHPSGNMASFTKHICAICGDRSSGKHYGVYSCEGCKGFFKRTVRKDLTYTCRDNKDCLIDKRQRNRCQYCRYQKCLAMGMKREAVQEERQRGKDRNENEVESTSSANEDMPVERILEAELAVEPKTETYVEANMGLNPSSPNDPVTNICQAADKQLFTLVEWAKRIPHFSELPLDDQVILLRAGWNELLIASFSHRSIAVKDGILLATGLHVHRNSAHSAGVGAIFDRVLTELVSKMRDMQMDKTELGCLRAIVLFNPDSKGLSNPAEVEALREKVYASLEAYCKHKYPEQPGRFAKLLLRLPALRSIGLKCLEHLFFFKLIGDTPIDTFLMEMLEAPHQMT
Chain of Vitamin D3 receptor (Homo sapiens) (P11473 whole entry, looked up): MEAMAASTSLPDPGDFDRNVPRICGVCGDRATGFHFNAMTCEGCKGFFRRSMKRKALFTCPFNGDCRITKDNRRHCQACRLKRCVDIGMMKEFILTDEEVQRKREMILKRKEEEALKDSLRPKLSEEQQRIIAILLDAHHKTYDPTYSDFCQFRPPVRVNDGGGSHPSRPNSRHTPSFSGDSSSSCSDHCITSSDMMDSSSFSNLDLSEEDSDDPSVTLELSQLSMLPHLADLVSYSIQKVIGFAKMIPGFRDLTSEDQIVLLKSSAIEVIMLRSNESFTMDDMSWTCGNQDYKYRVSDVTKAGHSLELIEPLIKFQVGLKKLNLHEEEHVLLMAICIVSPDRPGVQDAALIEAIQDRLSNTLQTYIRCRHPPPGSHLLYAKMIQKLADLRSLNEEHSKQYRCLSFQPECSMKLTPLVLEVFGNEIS
Chain of Peroxisome proliferator-activated receptor delta (Homo sapiens) (Q03181 whole entry, looked up): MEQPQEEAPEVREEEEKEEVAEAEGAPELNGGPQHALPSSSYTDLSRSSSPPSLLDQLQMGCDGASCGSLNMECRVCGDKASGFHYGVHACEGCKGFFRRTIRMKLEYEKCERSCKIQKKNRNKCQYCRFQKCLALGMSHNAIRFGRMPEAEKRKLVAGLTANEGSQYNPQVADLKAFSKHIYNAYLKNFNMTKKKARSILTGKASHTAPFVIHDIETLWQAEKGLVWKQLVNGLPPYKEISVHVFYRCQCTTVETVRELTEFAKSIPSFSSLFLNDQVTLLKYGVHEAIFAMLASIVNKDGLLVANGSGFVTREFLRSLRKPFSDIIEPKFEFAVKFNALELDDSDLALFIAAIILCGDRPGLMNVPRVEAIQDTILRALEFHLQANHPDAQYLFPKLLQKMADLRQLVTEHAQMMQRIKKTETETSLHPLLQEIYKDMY

For `C=C(C)C(=O)OCC(CC)(COC(=O)C(=C)C)COC(=O)C(=C)C`, the values for the activation in [1], in test [8] and in test [9] were 3.82% (inactive), -3.72% (inactive) and 0.727% (inactive), respectively. The max response in [2] was 9.24%; in test [6], -6.08%; in test [7] it was 13.1% (inactive); in [11], -12% (inactive); in [12] it was -15.9% (inactive); in [14] it was -1.04% (inactive). In addition, the Potency result in [3], in test [4], in test [5], in test [10] and in [13] was “inactive” each time. The result in test [15] was inactive.

Take `C=CC(=O)OCCOc1ccccc1`: the activation was -7.33% (inactive) in test [1], 0.464% (inactive) in test [8] and -0.084% (inactive) in [19]. For the same molecule, the Potency entry in test [16], in test [3], in test [17], in test [5] and in test [13] was “inactive” each time. Moreover, the max response in test [2] was -44.3%; in test [6], -0.297%; in [7], -20.4% (inactive); in test [20], -0.522% (inactive); in [11] it was -16.9% (inactive); in test [12], -15.9% (inactive). The max response in test [14] is 2.62% (inactive). The result in [18] and in test [15] was inactive.

Turning to `CCCCC(CC)COC(=O)CS` (centres undefined), the activation in test [1] was 8.21% (inactive); in test [8], -0.039% (inactive); in test [9], 1.76% (inactive). For the same molecule, the Potency entry in test [16], in test [17], in test [4], in [5], in [10] and in test [13] was “inactive” in each case. Moreover, the outcome in test [18] and in [15] was inactive. The max response in test [6] was -9.5%; in test [7], 2.49% (inactive); in test [20], -1.44% (inactive); in test [11] it was 1.32% (inactive); in test [12], -2.56% (inactive); in test [14], 0.0458% (inactive).

For the molecule `CC[C@H]1O[C@]2(CC[C@@H]1C)C[C@@H]1C[C@@H](C/C=C(\C)C[C@@H](C)/C=C/C=C3CO[C@@H]4[C@H](O)C(C)=C[C@@H](C(=O)O1)[C@]34O)O2`, the activation in test [19] was -11.9% (inactive). In addition, in test [10], the Potency entry was “inactive”. Moreover, the Potency in test [13] was 31.6 µM (active).

For `Cc1cc(Cc2cc(C)cc(C(C)(C)C)c2O)c(O)c(C(C)(C)C)c1`, the values for the activation in [1] and in [19] were 20.3% (inactive) and -12.4% (inactive), respectively. The figures for the Potency in test [11] and in [13] were 39.8 µM (active) and 44.7 µM (active), respectively.

As to `CCN(Cc1c(F)cccc1Cl)c1c([N+](=O)[O-])cc(C(F)(F)F)cc1[N+](=O)[O-]`, the max response in test [2] was -79%; in test [20], -0.89% (inactive); in [11], -3.47% (inactive). Moreover, the Potency entry in test [3], in test [17], in test [10] and in test [13] was “inactive” in each case. For the same molecule, the outcome in [18] was inactive. The results for the activation in test [8], in [9] and in test [19] were 1.01% (inactive), -3.71% (inactive) and 0.127% (inactive), respectively.

Regarding `CC[C@H](C)C1O[C@]2(C=C[C@@H]1C)C[C@@H]1C[C@@H](C/C=C(\C)[C@@H](O[C@H]3C[C@H](OC)[C@@H](O[C@H]4C[C@H](OC)[C@H](NC(C)=O)[C@H](C)O4)[C@H](C)O3)[C@@H](C)/C=C/C=C3\CO[C@@H]4[C@H](O)C(C)=C[C@@H](C(=O)O1)[C@]34O)O2` (some centres undefined), the activation in test [1] was -14.6% (inactive); in [19] it was -11.2% (inactive). For the same molecule, the max response in test [20] was 6.61% (inactive). Also, in test [10], the Potency entry is “inactive”. Besides, the Potency was 44.7 µM (active) in [12] and 14.1 µM (active) in test [13]. Also, in test [15], the call was inactive.
